# In PubChem BioAssay (NCI):
# Compounds without any hit were thinned out: in the full panel of roughly 83,000, 20% have a hit.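 Compound tested at a single concentration for 48 hours in 96-well plates; a percent growth value below 10 was scored as active.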 The source made the active and inactive calls.
# Tested on: MDA-MB-468 breast
# Experiment: NCI-60 one-dose screen, 48 h (100 = growth as untreated, 0 = no growth, -100 = all killed)
# Conditions: 10 µM unless noted
row,Compound,growth
1,COc1cc(NC(=O)CCSc2nc3ccc(C)cc3c(=O)n2Cc2ccccc2)cc(OC)c1OC,68.6% (inactive)
2,O=c1ccn2nc3ccccc3c2[nH]1,95.5% (inactive)
3,C[C@]12C[C@@H](c3ccoc3)OC(=O)[C@@H]1CC[C@]1(C)[C@@H]2CC[C@@H](O)[C@]1(C)O,88.3% (inactive)
4,O=C(Nc1cccc(NC(=O)C2CCCCC2)c1)c1ccccn1,116% (inactive)
5,CC(=O)[C@H]1CC[C@H]2[C@@H]3CC[C@H]4CC=CC[C@]4(C)[C@H]3CC[C@]12C,84.7% (inactive)
6,CC[C@H](C)[C@H](NC(=O)[C@H](CCCNC(=N)N)NC(=O)[C@H](Cc1c[nH]c2ccccc12)NC(=O)[C@@H](NC(=O)[C@H](CCCCN)NC(=O)[C@H](CCCCN)NC(=O)[C@@H](NC(=O)[C@@H](NC(=O)[C@@H](NC(=O)[C@H](CCCCN)NC(=O)[C@H](Cc1ccccc1)NC(=O)[C@H](CCCCN)NC(=O)[C@H](CCCCN)NC(=O)[C@H](Cc1ccccc1)NC(=O)[C@@H](NC(=O)[C@@H](N)CCCCN)[C@@H](C)CC)[C@@H](C)O)[C@@H](C)CC)[C@@H](C)CC)C(C)C)C(=O)N[C@@H](Cc1ccccc1)C(=O)NCC(=O)N[C@@H](CCCNC(=N)N)C(=O)N[C@@H](Cc1ccccc1)C(N)=O,28.8% (inactive)
7,O=C(Nc1nc(-c2ccccc2)cs1)c1cc(O)c(O)c(O)c1,46.3% (inactive)
8,ClC1=C(Cl)C(=C2C(Cl)=C(Cl)C(Cl)=C2Cl)C(Cl)=C1Cl,114% (inactive)
9,C[N+]1=C(/C=C/c2ccccc2Cl)C(C)(C)c2ccccc21,88.1% (inactive)
10,Cn1cc(-c2nc3c(F)cc4[nH]ncc4c3c3c2CCCC3)c(C(F)(F)F)n1,33% (inactive)
11,Cc1ccc(OC(=O)c2ccccc2)cc1,107% (inactive)
12,c1csc(-c2ccc(CNc3c4ccccc4nc4ccccc34)cc2)c1,-72.5% (active)
13,CC(=O)c1ccc(NCC(=O)Nc2ccccn2)cc1,106% (inactive)
14,COc1ccc(-c2cnc(-c3ccncc3-c3cccc(OC)c3)o2)cc1,31.8% (inactive)
15,COc1cc(-c2nc3ccccc3[nH]2)ccc1OCc1nnc(-c2ccc(CC(C)C)cc2)o1,94.1% (inactive)
16,O=S(=O)(O)c1cccc(Nc2ccc3ccccc3c2)c1,105% (inactive)
17,COc1nc2c(cc1S(=O)(=O)c1ccccc1)CCc1c-2cnn1-c1cccc(Cl)c1,60% (inactive)
18,COc1cc(/C=C/C(=O)C(=Cc2ccc(F)c(F)c2)C(=O)/C=C/c2ccc(O)c(OC)c2)ccc1O,25.6% (inactive)
19,O=C(O)COc1ccc(Cl)c(Cl)c1,99.5% (inactive)
20,COc1ccc(C(=O)c2cc(OC)c(OC)c(OC)c2OC)cc1O,29.7% (inactive)
21,CN(C)C[C@@H]1CCn2cc(c3ccccc32)C2=C(C(=O)NC2=O)c2cn(c3ccccc23)CCO1,23.3% (inactive)
22,Cc1ccc(S(=O)(=O)NNC(=O)/C(=C\c2ccc(Cl)cc2)c2nc3ccccc3s2)cc1,111% (inactive)
23,Nc1nc(N)c(-c2ccc(Cl)cc2)c(/C=C/c2ccc([N+](=O)[O-])cc2)n1,64.7% (inactive)
24,NS(=O)(=O)c1ccc(-n2ncc(NC(=O)Nc3ccc(S(=O)(=O)Nc4nccs4)cc3)c2-c2ccccc2)cc1,102% (inactive)
25,CCCCCCCCOC(=O)c1c(C)[nH]c(/C=C2\N=C(c3ccc[nH]3)C=C2OC)c1C,-25.7% (active)
